# Assay results published in PubChem BioAssay (NCATS).
# Where “and” joins values, the source holds several entries; their conditions need not be identical. Equal entries are not always repeated. Inconclusive results are not listed. Where a call stands in place of a potency, no number is given. Calls of active or inactive are those of the source. Unless noted, calls follow the shape of the dose curve; as a rule, active = well fitted cell-killing curve with a large enough effect; inconclusive = small, poorly fitted or top-dose-only effect; inactive = flat fitted curve, though single readings scatter.
# Experiments:
# [1] = Cell Viability - LYMP2-006 (AID 978); also: series mostly up to about 92 µM; nearly all actives have a fitted effect of over 60% in size
# How it was run: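 Cells are seeded at 2500 per well and rested 5 hr at 37 C. Compounds are added across a concentration series for 24 hr at 37 C, after which ATP is quantified by luciferase luminescence.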
# [2] = Cell Viability - LYMP2-007 (AID 979);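 also: cells exposed to compound for 24 h before reading; nearly all actives have a fitted effect of over 60% in size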
# How it was run: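 Human lymphoblastoid cells (2500/well) were plated in complete medium, incubated 5 hr at 37 C, then exposed to compounds for 24 hr at 37 C. Intracellular ATP was read by CellTiter-Glo luminescence after 30 min at room temperature; AC50 from Hill fits.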
# [3] = Cell Viability - LYMP2-008 (AID 980); also: nearly all actives have a fitted effect of over 60% in size
# How it was run: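 Human lymphoblastoid cells (2500/well) were plated, held 5 hr at 37 C, then exposed to compounds for 24 hr at 37 C in complete medium. Intracellular ATP was read by CellTiter-Glo luminescence; AC50 from Hill-fitted concentration-response.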
# [4] = Cell Viability - LYMP2-012 (AID 982);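 also: cellular ATP by luciferase luminescence where a drop means cytotoxicity; cells exposed to compound for one day before reading; nearly all actives have a fitted effect of over 55% in size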
# [5] = Cell Viability - LYMP2-014 (AID 983); also: series mostly up to about 92 µM; nearly all actives have a fitted effect of over 50% in size
# How it was run: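 Human lymphoblastoid cells (2500/well) were pre-incubated 5 hr at 37 C, then exposed to compounds in complete medium for 24 hr at 37 C. Intracellular ATP was read by CellTiter-Glo luminescence after 30 min at room temperature; AC50 from Hill fits.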
# [6] = Cell Viability - LYMP2-016 (AID 984); also: nearly all actives have a fitted effect of over 55% in size
# How it was run: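 Cells were seeded at 2500 per well and rested 5 hr before a 24 hr compound exposure at 37 C. Viability was then gauged as cellular ATP by luciferase luminescence, with AC50 values fitted to the Hill equation.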
# [7] = Cell Viability - LYMP2-018 (AID 985); also: nearly all actives have a fitted effect of over 50% in size
# How it was run: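 Human lymphoblastoid cells (2500/well) were pre-incubated 5 hr at 37 C, then exposed to compounds for 24 hr at 37 C in complete medium. Viability was read as intracellular ATP by CellTiter-Glo luminescence; AC50 values came from Hill-equation fits.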
# [8] = Cell Viability - LYMP2-020 (AID 986); also: series mostly up to about 92 µM; nearly all actives have a fitted effect of over 55% in size
# How it was run: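 Human lymphoblastoid cells, 2500/well, were pre-incubated 5 hr at 37 C, then exposed to compounds for 24 hr at 37 C in complete medium. Intracellular ATP was read by CellTiter-Glo luminescence, and AC50 was derived by Hill fitting of concentration-response data.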
# [9] = Cell Viability - LYMP2-022 (AID 987); also: nearly all actives have a fitted effect of over 55% in size
# How it was run: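 Human lymphoblastoid cells, 2500/well, preincubated 5 hr at 37 C, then exposed to compounds over a concentration range for 24 hr at 37 C in complete medium. Viability read as intracellular ATP by CellTiter-Glo luminescence after 30 min at room temperature; AC50 from Hill fits.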
# [10] = Cell Viability - LYMP2-024 (AID 988); also: nearly all actives have a fitted effect of over 60% in size
# How it was run: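 Human lymphoblastoid cells (2500/well) in complete medium were preincubated 5 hr at 37 C, then exposed to compounds for 24 hr at 37 C. Intracellular ATP was read by CellTiter-Glo luminescence; AC50 from Hill-equation fits of concentration-response data.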
# [11] = Cell Viability - LYMP2-026 (AID 989); also: nearly all actives have a fitted effect of over 50% in size
# How it was run: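 Human lymphoblastoid cells (2500/well) in complete medium were preincubated 5 hr at 37 C, then exposed to compounds for 24 hr at 37 C. Cellular ATP was read by CellTiter-Glo luminescence; AC50 from Hill-equation fits of concentration-response data.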
# [12] = Cell Viability - LYMP1-002 - Assay at 24 hr (AID 993)
# How it was run: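 Human lymphoblastoid LYMP1-002 cells, 2500/well in complete medium, were treated with compounds for 24 h at 37 C; intracellular ATP was read by CellTiter-Glo luminescence. AC50 values came from Hill-equation fits of qHTS concentration-response data.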
# [13] = Cell Viability - LYMP1-002 - Assay at 40 hr (AID 994); also: nearly all actives have a fitted effect of over 60% in size
# How it was run: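 Human lymphoblastoid cells, 2500/well in complete medium, were preincubated 5 hr at 37 C, then exposed to compounds for 40 hr at 37 C. Intracellular ATP was read by CellTiter-Glo luminescence after 30 min at room temperature; AC50 from Hill-equation fits.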
# [14] = qHTS Assay for Identification of Small Molecule Inducers of Hypoxia Response (AID 2120; active = well fitted curve in the direction sought with a large enough effect in the signal ratio, with a control signal flat, not every such curve was filed as active; the % refers to the signal ratio)
# How it was run: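 HRE-beta-lactamase reporter in CellSensor HRE-bla ME-180 cells, 2500 cells/well in Opti-MEM with 0.5% dialyzed FBS; compounds tested as titration series, 17 h at 37 degrees C. CCF4 substrate 2.5 h at room temperature; AC50 from 460/530 nm ratio.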
# [15] = target: Estrogen receptor (Homo sapiens) (UniProt P03372); experiment: qHTS assay for small molecule antagonists of estrogen receptor alpha signaling (AID 588513; active = well fitted curve in the direction sought with a large enough effect in the signal ratio, with a control signal flat, not every such curve was filed as active; the % refers to the signal ratio)
# How it was run: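 Fluorescence from CCF4 substrate after 2 h at room temperature gave reporter activity; cells had been exposed to compound and 0.5nM 17-beta-estradiol for 18 h at 37 C. Hill-equation fitting yielded IC50 and maximal response.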
# [16] = target: Estrogen receptor (Homo sapiens) (UniProt P03372); experiment: qHTS assay for small molecule agonists of estrogen receptor alpha signaling (AID 588514; calls by dose curve; also: nearly all actives have a fitted effect of over 70% in size)
# How it was run: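 ER-alpha-UAS-bla GripTite HEK 293 cells in medium with 2% charcoal/dextran-treated FBS were treated with compound titrations at 37 C for 18 hrs; beta-lactamase reporter read by CCF4 fluorescence after 2 hrs at RT.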
# [17] = target: Bile acid receptor (Homo sapiens) (UniProt Q96RI1); experiment: qHTS assay for small molecule antagonists of farnesoid X receptor signaling (AID 588526; calls by dose curve)
# How it was run: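 Antagonist mode: titrated compounds tested against chenodeoxycholic acid stimulation (normalized to 50 uM CDCA and DMSO) in GeneBLAzer HEK293T cells for 16 h. Beta-lactamase read by CCF4 fluorescence; IC50 from Hill fits.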
# [18] = target: Bile acid receptor (Homo sapiens) (UniProt Q96RI1); experiment: qHTS assay for small molecule agonists of farnesoid X receptor signaling (AID 588527; calls by dose curve; also: series mostly up to about 77 µM); settings: HEK293T FXR-UAS-bla, beta-lactamase ratio, 16 h; stronger effect = higher value
# How it was run: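 FXR-UAS-bla HEK293T, 10% dialyzed FBS; cpds up to 92 uM titration, 16 h 37 C; CCF4 dye 2 h RT; fluorescence. Normalized to chenodeoxycholic acid 100 uM (100%) and DMSO (0%); Hill fit gives EC50, efficacy.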
# [19] = target: Glucocorticoid receptor (Homo sapiens) (UniProt P04150); experiment: qHTS assay for small molecule agonists of glucocorticoid receptor signaling (AID 588532; active = well fitted curve in the direction sought with a large enough effect in the signal ratio, with a control signal flat; the % refers to the signal ratio); settings: HeLa MMTV-bla, beta-lactamase ratio, agonist, 18 h; stronger effect = higher value; percent of dexamethasone control, DMSO zero
# How it was run: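 HeLa GRE-bla reporter cells; 18 h compound exposure at 37 C; 2 h CCF4 loading at room temperature; fluorescence at 460 and 530 nm; EC50 by Hill equation.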
# [20] = target: Glucocorticoid receptor (Homo sapiens) (UniProt P04150); experiment: qHTS assay for small molecule antagonists of glucocorticoid receptor signaling (AID 588533; active = well fitted inhibition curve with a large enough effect in the signal ratio, with a control signal flat, not every such curve was filed as active; the % refers to the signal ratio;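 also: cells stimulated with 2 nM dexamethasone as agonist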)
# How it was run: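 Antagonist-mode qHTS: compound titrations added to GRE-bla HeLa cells, then dexamethasone 2 nM final; 18 h, 37 C. CCF4 FRET fluorescence normalized to dexamethasone and DMSO; IC50 from Hill fit.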
# [21] = target: Peroxisome proliferator-activated receptor delta (Homo sapiens) (UniProt Q03181); experiment: qHTS assay for small molecule agonists of peroxisome proliferator-activated receptor delta signaling (AID 588534; calls by dose curve)
# How it was run: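 Cell-based beta-lactamase reporter assay run in agonist mode: cells seeded and incubated 5 hrs at 37 C, compounds added and incubated 18 hrs at 37 C. CCF4 dye fluorescence read after 2 hrs at RT; EC50 and efficacy from Hill fits.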
# [22] = qHTS assay for small molecule antagonists of peroxisome proliferator-activated receptor delta signaling (AID 588535); settings: HEK293T PPARd-UAS-bla, beta-lactamase FRET ratio, 18 h; 460 nm channel;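 also: cells co-treated with a PPAR-delta agonist as stimulator during compound exposure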
# How it was run: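 Cells were seeded at 4000 per well in assay medium containing 2% charcoal/dextran FBS and held 5 hrs at 37 C. Compounds were then added for 18 hrs. CCF4 substrate was applied for 2 hrs at room temperature before fluorescence reading.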
# Peroxisome proliferator-activated receptor delta (Homo sapiens), sequence (Q03181 whole entry, looked up): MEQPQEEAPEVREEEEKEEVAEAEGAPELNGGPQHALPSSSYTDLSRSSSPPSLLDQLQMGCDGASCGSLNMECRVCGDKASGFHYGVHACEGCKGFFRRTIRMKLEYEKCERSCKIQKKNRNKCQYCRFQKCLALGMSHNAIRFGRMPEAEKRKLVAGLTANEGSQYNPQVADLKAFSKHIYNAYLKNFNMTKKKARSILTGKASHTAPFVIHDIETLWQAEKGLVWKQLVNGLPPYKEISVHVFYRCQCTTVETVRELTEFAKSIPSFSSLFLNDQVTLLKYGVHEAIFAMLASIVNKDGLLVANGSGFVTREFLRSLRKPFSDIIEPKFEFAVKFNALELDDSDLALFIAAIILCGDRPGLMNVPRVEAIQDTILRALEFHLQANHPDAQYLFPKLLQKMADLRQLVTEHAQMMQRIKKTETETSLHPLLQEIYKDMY
# Bile acid receptor (Homo sapiens), sequence (Q96RI1 whole entry, looked up): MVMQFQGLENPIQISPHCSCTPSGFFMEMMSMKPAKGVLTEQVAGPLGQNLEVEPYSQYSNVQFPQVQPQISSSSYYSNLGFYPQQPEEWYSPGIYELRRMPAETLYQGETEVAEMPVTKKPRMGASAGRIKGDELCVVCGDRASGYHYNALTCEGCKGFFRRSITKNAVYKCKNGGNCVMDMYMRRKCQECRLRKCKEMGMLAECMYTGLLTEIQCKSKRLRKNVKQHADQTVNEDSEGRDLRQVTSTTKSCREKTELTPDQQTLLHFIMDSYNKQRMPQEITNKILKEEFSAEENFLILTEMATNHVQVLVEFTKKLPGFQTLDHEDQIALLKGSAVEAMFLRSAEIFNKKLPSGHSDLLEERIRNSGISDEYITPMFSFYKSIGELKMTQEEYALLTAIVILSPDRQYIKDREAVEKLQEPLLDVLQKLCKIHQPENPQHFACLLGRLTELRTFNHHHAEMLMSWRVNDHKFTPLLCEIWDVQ
# Estrogen receptor (Homo sapiens), sequence (P03372 whole entry, looked up): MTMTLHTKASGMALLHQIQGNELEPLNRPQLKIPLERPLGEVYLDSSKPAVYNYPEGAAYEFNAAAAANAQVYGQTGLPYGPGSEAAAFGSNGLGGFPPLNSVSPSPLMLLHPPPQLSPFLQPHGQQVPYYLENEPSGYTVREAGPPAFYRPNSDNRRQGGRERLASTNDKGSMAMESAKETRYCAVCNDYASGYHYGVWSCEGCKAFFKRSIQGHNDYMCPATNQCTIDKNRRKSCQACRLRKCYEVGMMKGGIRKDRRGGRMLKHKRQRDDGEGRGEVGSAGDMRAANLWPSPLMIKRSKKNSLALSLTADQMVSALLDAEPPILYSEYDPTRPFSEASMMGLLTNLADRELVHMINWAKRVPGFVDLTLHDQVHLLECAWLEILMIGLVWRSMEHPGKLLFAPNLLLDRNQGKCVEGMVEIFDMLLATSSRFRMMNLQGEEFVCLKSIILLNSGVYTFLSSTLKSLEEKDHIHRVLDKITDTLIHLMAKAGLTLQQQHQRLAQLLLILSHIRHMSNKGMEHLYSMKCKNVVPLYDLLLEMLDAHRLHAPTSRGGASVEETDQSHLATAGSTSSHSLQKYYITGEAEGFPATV
# Glucocorticoid receptor (Homo sapiens), sequence (P04150 whole entry, looked up): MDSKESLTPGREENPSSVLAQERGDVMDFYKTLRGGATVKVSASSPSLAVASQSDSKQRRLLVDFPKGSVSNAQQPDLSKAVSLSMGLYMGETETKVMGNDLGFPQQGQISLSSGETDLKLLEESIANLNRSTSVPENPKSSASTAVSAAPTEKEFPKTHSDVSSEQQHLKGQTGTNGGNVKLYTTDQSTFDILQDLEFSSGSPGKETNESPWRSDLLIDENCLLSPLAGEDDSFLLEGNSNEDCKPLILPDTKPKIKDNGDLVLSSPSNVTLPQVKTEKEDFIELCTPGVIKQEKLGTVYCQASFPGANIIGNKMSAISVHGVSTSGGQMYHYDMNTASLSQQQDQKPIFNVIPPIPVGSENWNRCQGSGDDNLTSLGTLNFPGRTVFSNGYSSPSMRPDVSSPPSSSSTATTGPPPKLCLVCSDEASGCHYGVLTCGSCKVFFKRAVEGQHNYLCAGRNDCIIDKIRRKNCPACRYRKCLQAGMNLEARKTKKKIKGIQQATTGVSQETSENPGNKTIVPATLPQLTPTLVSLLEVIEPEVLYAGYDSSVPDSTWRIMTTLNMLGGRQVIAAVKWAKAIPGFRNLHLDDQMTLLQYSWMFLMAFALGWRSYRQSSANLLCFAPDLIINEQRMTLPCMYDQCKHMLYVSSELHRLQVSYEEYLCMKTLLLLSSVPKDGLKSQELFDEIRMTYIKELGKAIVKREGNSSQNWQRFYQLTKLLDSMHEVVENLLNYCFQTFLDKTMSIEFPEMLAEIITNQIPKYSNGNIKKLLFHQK
smiles,measurement,setting,value
NC(=S)Nc1ccccc1,Potency,[1],inactive
same,Potency,[2],inactive
same,Potency,[3],inactive
same,Potency,[4],inactive
same,Potency,[5],inactive
same,Potency,[6],inactive
same,Potency,[7],inactive
same,Potency,[8],inactive
same,Potency,[9],inactive
same,Potency,[10],inactive
same,Potency,[11],inactive
same,Potency,[12],inactive
same,Potency,[13],inactive
same,outcome,[14],inactive
same,Potency,[15],inactive
same,Potency,[16],inactive
same,outcome,[17],inactive
same,activation,[18],-3.05% (inactive) and -3.49% (inactive)
same,activation,[19],11.7% (inactive)
same,Potency,[20],inactive
same,outcome,[21],inactive
same,max response,[22],-9.7% and -15%
